Results from the supplement of paper PMC8728848.
The sample as a whole holds a higher share of the strongest signals than the screen did.

Legend:
Experiment in all cases: glycan array binding signal (z-score within array); higher = stronger binding
Settings in all cases: glycan notation: IUPAC condensed, linker removed
[1] = target: Fuc(a1-2)Gal(b1-3)GalNAc(b1-4)[Neu5Ac(a2-3)]Gal(b1-4)Glc
Outline: (§1)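 The Consortium for Functional Glycomics database supplied 3228 glycan arrays, of which those lacking an available protein sequence were dropped. The binding signal, a within-array Z-score, was averaged across arrays of the same protein sequence and across linkers. Negative scores can be read as non-binding.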

[2] = target: Fuc(a1-2)[Gal(a1-3)]Gal(b1-3)GlcNAc
Outline: as §1

[3] = target: Fuc(a1-2)[GalNAc(a1-4)]Gal(b1-4)GlcNAc
Outline: as §1

[4] = target: Fuc(a1-4)GlcNAc
Outline: as §1

[5] = target: Gal(a1-3)Gal(b1-4)GlcNAc
Outline: as §1

[6] = target: Gal(b1-3)[Fuc(a1-4)]GlcNAc
Outline: as §1

[7] = target: Gal(b1-3)[Fuc(a1-4)]GlcNAc(b1-3)Gal(b1-4)[Fuc(a1-3)]GlcNAc
Outline: as §1

[8] = target: Gal3S(b1-3)GalNAc
Outline: as §1

[9] = target: GalNAc(a1-3)Gal
Outline: as §1

[10] = target: GalNAc(a1-3)GalNAc
Outline: as §1

[11] = target: GalNAc(b1-3)Gal(a1-4)Gal(b1-4)GlcNAc
Outline: as §1

[12] = target: GlcA(b1-6)Gal
Outline: as §1

[13] = target: GlcNAc(b1-3)Gal(b1-4)Glc
Outline: as §1

[14] = target: Man(a1-2)Man(a1-3)Man
Outline: as §1

[15] = target: Man(a1-2)Man(a1-3)[Man(a1-2)Man(a1-6)]Man(a1-6)[Man(a1-3)[Man(a1-6)]Man(a1-6)]Man(b1-4)GlcNAc(b1-4)GlcNAc
Outline: as §1

[16] = target: Neu5Ac(a2-3)Gal(b1-3)[Neu5Ac(a2-3)Gal(b1-4)]GlcNAc
Outline: as §1

[17] = target: Neu5Ac(a2-3)Gal(b1-4)GlcNAc(b1-3)Gal(b1-4)GlcNAc(b1-3)Gal(b1-4)GlcNAc
Outline: as §1

[18] = target: Neu5Ac(a2-3)Gal(b1-4)GlcNAc6S
Outline: as §1

[19] = target: Neu5Ac(a2-3)Gal(b1-4)[Fuc(a1-3)]GlcNAc(b1-3)Gal(b1-4)GlcNAc
Outline: as §1

[20] = target: Neu5Ac(a2-6)Gal(b1-4)GlcNAc(b1-2)Man(a1-3)[Neu5Ac(a2-6)Gal(b1-4)GlcNAc(b1-2)Man(a1-6)]Man(b1-4)GlcNAc(b1-4)GlcNAc
Outline: as §1

[21] = target: Neu5Ac(a2-6)GalNAc(b1-4)GlcNAc
Outline: as §1

[22] = target: Neu5Gc(a2-3)Gal(b1-3)[Fuc(a1-4)]GlcNAc
Outline: as §1

[23] = target: Neu5Gc(a2-3)Gal(b1-4)Glc
Outline: as §1

[24] = target: Neu5Gc(a2-6)GalNAc
Outline: as §1

B1: M6PR (Bos taurus), P11456 (protein)
chain: MMSPLHSSWRTGLLLLLLFSVAVRESWQTEEKTCDLVGEKGKESEKELALLKRLTPLFNKSFESTVGQSPDMYSYVFRVCREAGNHSSGAGLVQINKSNGKETVVGRFNETQIFNGSNWIMLIYKGGDEYDNHCGREQRRAVVMISCNRHTLADNFN
glycan array binding signal (z-score) [1]: 2.76 | glycan array binding signal (z-score) [2]: -0.012 | glycan array binding signal (z-score) [3]: -0.255 | glycan array binding signal (z-score) [4]: -0.026 | glycan array binding signal (z-score) [5]: -0.036 | glycan array binding signal (z-score) [6]: -0.132 | glycan array binding signal (z-score) [7]: 0.169 | glycan array binding signal (z-score) [8]: -0.095 | glycan array binding signal (z-score) [9]: 1.42 | glycan array binding signal (z-score) [10]: 0.045 | glycan array binding signal (z-score) [11]: 0.285 | glycan array binding signal (z-score) [12]: -0.256 | glycan array binding signal (z-score) [13]: 1.12 | glycan array binding signal (z-score) [14]: -0.287 | glycan array binding signal (z-score) [15]: 3.23 | glycan array binding signal (z-score) [16]: -0.269 | glycan array binding signal (z-score) [17]: -0.446 | glycan array binding signal (z-score) [18]: -0.267 | glycan array binding signal (z-score) [19]: 0.517 | glycan array binding signal (z-score) [20]: -0.279 | glycan array binding signal (z-score) [21]: 0.219 | glycan array binding signal (z-score) [22]: -0.343 | glycan array binding signal (z-score) [23]: -0.187 | glycan array binding signal (z-score) [24]: 1.03
